# In paper PMC7862700, “An all-to-all approach to the identification of sequence-specific readers for epigenetic DNA modifications on cytosine”:
# What was measured:
# Test in all cases: DAPPL (digital affinity profiling via proximity ligation, sequencing); 10 mM Tris-HCl pH 7.5, 50 mM NaCl, 1 mM DTT, 4% glycerol, room temperature, 30 min; GST-TFs on glutathione beads, 16-mer random dsDNA library, 0.1% formaldehyde crosslink after washing; high values mean tight binding
# [1] = biological target: T1, FLI1 (Homo sapiens, UniProt Q01543 1-452); conditions: protein: recombinant; tags: N-terminal GST; dsDNA, one strand shown
# T1 sequence: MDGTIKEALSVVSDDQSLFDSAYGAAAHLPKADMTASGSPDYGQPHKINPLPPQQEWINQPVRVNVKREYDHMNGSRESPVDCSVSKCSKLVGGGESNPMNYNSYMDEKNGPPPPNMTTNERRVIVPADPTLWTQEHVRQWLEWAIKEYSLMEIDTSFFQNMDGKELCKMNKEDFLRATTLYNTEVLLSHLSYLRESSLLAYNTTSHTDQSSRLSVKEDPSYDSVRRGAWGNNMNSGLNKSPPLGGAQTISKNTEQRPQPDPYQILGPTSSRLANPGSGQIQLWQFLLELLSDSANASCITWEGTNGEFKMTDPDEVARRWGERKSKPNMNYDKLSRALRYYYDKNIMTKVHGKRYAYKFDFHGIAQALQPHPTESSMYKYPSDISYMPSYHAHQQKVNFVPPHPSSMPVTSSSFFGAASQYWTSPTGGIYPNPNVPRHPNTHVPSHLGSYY
# Outline: (§1)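 Sequencing on an Illumina NextSeq500 followed washing, crosslinking with 0.1% formaldehyde, proximity ligation (BsaI/T4 ligase, 1 h, 37 °C) and PCR amplification of pools that had been incubated for 30 min at room temperature with 200 nmole of a random double-stranded 16-mer DNA library in Tris/NaCl/DTT/glycerol buffer. Each pool held DNA-barcoded human transcription factors, expressed in yeast as GST fusions and captured on glutathione beads, plus a tag-only sample. Binding signal is a hexamer's read frequency for a factor divided by its frequency in the tag-only sample.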
# [2] = biological target: T2, ELK1 (Homo sapiens, UniProt P19419 1-428); conditions: protein: recombinant; tags: N-terminal GST; dsDNA, one strand shown
# T2 sequence: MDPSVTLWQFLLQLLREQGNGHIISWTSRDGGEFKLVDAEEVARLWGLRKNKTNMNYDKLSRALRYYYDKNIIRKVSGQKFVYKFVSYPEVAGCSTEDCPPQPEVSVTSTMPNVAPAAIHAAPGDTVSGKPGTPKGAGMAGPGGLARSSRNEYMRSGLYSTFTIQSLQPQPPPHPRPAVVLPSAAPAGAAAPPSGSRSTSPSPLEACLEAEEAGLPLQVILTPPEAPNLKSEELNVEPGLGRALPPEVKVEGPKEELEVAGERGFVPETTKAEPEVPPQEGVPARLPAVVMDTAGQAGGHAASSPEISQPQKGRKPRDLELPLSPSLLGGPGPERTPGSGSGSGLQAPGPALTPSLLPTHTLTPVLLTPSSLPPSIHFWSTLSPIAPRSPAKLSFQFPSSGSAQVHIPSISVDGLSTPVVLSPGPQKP
# Outline: as §1
# [3] = biological target: T3, GABPA (Homo sapiens, UniProt Q06546 1-454); conditions: protein: recombinant; tags: N-terminal GST; dsDNA, one strand shown
# T3 sequence: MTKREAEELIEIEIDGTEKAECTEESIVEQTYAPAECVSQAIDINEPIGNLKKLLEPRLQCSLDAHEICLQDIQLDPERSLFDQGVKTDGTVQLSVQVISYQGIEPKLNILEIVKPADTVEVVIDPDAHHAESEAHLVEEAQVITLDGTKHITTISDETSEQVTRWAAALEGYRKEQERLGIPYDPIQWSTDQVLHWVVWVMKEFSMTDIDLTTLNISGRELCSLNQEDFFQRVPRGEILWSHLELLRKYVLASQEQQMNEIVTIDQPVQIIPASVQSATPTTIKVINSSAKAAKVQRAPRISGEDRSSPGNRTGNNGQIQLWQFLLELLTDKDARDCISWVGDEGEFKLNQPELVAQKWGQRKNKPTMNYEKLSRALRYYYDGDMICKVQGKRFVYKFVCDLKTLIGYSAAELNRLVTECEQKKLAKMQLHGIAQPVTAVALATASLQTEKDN
# Outline: as §1
# [4] = biological target: T4, ERG (Homo sapiens, UniProt P11308 1-479); conditions: protein: recombinant; tags: N-terminal GST; dsDNA, one strand shown
# T4 sequence: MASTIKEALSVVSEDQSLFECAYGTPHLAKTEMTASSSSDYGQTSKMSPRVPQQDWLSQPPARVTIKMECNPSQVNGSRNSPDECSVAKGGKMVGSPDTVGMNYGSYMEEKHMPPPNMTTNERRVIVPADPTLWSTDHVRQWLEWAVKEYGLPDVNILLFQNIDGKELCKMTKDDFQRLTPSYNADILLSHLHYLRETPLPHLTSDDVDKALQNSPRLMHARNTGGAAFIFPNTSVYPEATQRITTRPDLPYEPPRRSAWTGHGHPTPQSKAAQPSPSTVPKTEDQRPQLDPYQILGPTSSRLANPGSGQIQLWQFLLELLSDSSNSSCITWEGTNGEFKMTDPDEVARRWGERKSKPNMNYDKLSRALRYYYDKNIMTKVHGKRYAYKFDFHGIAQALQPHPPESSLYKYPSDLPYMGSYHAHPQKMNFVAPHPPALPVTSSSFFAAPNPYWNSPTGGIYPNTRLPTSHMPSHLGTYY
# Outline: as §1
# [5] = biological target: ELF1 (Homo sapiens, UniProt P32519 1-619); conditions: protein: recombinant; tags: N-terminal GST; dsDNA, one strand shown
# Outline: as §1
# [6] = biological target: T5, EHF (Homo sapiens, UniProt Q9NZC4 1-300); conditions: protein: recombinant; tags: N-terminal GST; dsDNA, one strand shown
# T5 sequence: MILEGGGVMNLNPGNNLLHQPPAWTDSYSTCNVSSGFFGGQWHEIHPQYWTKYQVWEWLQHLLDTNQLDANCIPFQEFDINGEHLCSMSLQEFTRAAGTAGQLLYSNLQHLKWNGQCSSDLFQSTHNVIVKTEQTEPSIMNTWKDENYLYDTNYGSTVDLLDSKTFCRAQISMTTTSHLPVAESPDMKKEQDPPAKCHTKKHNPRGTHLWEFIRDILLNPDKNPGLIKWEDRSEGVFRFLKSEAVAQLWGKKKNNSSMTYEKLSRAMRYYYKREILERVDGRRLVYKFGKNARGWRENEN
# Outline: as §1
# [7] = biological target: SPI1 (Homo sapiens, UniProt P17947 1-270); conditions: protein: recombinant; tags: N-terminal GST; dsDNA, one strand shown
# Outline: as §1
# [8] = biological target: SPIB (Homo sapiens, UniProt Q01892 1-262); conditions: protein: recombinant; tags: N-terminal GST; dsDNA, one strand shown
# Outline: as §1
# [9] = biological target: T6, ELK3 (Homo sapiens, UniProt P41970 1-407); conditions: protein: recombinant; tags: N-terminal GST; dsDNA, one strand shown
# T6 sequence: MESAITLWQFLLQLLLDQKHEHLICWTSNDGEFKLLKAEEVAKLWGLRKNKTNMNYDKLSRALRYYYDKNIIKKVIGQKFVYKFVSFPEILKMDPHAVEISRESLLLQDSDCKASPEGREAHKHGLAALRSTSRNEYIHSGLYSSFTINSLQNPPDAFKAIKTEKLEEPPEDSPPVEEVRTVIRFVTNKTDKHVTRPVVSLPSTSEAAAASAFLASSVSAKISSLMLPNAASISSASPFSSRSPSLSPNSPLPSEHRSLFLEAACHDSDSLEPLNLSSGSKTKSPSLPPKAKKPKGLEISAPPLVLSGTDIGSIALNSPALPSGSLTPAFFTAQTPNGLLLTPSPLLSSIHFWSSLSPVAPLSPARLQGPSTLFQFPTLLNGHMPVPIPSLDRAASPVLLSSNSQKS
# Outline: as §1
# [10] = biological target: T7, FEV (Homo sapiens, UniProt Q99581 1-238); conditions: protein: recombinant; tags: N-terminal GST; dsDNA, one strand shown
# T7 sequence: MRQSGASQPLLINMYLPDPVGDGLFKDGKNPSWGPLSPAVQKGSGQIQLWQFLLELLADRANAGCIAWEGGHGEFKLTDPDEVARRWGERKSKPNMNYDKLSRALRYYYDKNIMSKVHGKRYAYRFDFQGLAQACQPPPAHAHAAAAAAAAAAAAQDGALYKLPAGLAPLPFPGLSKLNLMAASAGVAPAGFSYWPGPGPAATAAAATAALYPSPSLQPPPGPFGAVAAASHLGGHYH
# Outline: as §1
# [11] = biological target: ETV5 (Homo sapiens, UniProt P41161 1-510); conditions: protein: recombinant; tags: N-terminal GST; dsDNA, one strand shown
# Outline: as §1
# [12] = biological target: HSF1 (Homo sapiens, UniProt Q00613 1-529); conditions: protein: recombinant; tags: N-terminal GST; chain copies: 3; dsDNA, one strand shown
# Outline: as §1
# [13] = biological target: T8, SPIC (Homo sapiens, UniProt Q8N5J4 1-248); conditions: protein: recombinant; tags: N-terminal GST; dsDNA, one strand shown
# T8 sequence: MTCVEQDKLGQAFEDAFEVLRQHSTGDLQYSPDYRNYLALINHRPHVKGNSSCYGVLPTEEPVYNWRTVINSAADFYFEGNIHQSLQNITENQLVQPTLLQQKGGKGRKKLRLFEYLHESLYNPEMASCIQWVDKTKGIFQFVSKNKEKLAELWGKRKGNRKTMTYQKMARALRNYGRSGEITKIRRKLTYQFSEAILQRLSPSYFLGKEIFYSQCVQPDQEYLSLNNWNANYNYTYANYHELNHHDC
# Outline: as §1
# [14] = biological target: ELF4 (Homo sapiens, UniProt Q99607 1-663); conditions: protein: recombinant; tags: N-terminal GST; dsDNA, one strand shown
# Outline: as §1
# [15] = biological target: T9, ELK4 (Homo sapiens, UniProt P28324-2 1-405); conditions: protein: recombinant; tags: N-terminal GST; dsDNA, one strand shown
# T9 sequence: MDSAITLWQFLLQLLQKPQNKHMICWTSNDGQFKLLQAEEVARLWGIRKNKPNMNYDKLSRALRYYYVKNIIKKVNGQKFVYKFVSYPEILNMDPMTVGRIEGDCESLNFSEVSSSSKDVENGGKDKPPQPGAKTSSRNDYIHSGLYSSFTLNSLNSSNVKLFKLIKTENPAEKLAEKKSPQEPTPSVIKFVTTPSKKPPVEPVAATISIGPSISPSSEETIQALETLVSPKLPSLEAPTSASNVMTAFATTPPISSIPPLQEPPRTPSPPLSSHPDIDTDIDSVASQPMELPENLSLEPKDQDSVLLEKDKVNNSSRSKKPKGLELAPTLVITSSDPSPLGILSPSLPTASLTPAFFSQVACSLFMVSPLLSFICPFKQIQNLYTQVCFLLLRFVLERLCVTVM
# Outline: as §1
# [16] = biological target: T10, ETV2 (Homo sapiens, UniProt O00321 1-342); conditions: protein: recombinant; tags: N-terminal GST; dsDNA, one strand shown
# T10 sequence: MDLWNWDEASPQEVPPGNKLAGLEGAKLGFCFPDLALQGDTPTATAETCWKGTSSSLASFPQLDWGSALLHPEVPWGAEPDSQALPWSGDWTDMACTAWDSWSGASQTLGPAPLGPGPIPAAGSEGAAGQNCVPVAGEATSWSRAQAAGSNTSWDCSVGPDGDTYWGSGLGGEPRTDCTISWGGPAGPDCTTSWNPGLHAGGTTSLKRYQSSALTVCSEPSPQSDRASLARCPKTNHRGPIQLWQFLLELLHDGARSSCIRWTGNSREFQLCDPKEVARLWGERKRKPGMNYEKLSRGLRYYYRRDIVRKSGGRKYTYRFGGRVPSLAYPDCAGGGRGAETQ
# Outline: as §1
# [17] = biological target: T11, ELF3 (Homo sapiens, UniProt P78545 1-371); conditions: protein: recombinant; tags: N-terminal GST; dsDNA, one strand shown
# T11 sequence: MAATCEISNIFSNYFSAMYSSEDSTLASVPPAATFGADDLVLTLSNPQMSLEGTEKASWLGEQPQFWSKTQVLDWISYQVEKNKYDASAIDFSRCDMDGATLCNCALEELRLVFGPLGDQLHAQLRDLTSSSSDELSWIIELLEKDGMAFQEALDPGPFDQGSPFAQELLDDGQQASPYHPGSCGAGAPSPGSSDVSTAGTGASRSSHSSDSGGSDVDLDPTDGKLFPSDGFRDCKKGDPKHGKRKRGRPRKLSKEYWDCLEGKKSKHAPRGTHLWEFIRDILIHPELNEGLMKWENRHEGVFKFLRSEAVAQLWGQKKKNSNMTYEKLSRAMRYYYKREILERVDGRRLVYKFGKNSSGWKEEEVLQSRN
# Outline: as §1
# [18] = biological target: CRX (Homo sapiens, UniProt O43186 1-299); conditions: protein: recombinant; tags: N-terminal GST; dsDNA, one strand shown
# Outline: as §1
# [19] = biological target: ETV1 (Homo sapiens, UniProt P50549 1-477); conditions: protein: recombinant; tags: N-terminal GST; dsDNA, one strand shown
# Outline: as §1
# CRX, sequence (O43186 whole entry): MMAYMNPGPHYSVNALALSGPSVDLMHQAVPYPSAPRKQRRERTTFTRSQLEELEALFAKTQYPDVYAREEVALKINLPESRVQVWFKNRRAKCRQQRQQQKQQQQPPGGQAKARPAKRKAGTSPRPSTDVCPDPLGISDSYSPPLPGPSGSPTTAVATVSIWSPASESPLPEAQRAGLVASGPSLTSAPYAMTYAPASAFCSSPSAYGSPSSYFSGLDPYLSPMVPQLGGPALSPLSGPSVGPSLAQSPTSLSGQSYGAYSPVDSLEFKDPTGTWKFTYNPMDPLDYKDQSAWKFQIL
# ELF1, sequence (P32519 whole entry): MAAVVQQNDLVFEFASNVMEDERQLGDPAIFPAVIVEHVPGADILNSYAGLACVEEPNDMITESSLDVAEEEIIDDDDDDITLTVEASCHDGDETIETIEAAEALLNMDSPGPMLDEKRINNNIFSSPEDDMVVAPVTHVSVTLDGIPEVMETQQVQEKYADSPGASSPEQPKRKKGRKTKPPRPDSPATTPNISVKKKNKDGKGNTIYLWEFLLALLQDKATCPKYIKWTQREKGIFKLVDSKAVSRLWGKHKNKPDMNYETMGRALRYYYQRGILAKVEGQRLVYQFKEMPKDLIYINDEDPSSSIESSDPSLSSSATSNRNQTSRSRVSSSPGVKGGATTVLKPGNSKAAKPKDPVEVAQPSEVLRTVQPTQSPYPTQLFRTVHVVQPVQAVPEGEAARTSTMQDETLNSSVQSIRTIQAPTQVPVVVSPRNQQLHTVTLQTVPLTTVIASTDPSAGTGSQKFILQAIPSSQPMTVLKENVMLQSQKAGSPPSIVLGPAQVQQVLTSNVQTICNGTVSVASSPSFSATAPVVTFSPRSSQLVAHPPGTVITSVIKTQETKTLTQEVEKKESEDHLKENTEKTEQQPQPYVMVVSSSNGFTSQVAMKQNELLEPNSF
# ETV1, sequence (P50549 whole entry): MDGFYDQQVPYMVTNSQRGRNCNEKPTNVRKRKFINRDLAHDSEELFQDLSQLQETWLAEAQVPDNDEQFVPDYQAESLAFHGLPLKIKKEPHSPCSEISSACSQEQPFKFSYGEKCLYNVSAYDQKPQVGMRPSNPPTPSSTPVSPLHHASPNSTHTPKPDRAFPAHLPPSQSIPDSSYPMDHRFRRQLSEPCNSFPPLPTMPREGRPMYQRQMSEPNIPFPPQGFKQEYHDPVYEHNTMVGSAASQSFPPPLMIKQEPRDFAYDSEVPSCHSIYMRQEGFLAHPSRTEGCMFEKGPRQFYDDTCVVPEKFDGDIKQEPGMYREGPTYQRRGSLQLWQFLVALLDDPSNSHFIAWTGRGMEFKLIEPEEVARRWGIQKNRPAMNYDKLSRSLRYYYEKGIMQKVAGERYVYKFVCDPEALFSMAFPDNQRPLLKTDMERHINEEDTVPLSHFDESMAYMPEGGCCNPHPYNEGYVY
# HSF1, sequence (Q00613 whole entry): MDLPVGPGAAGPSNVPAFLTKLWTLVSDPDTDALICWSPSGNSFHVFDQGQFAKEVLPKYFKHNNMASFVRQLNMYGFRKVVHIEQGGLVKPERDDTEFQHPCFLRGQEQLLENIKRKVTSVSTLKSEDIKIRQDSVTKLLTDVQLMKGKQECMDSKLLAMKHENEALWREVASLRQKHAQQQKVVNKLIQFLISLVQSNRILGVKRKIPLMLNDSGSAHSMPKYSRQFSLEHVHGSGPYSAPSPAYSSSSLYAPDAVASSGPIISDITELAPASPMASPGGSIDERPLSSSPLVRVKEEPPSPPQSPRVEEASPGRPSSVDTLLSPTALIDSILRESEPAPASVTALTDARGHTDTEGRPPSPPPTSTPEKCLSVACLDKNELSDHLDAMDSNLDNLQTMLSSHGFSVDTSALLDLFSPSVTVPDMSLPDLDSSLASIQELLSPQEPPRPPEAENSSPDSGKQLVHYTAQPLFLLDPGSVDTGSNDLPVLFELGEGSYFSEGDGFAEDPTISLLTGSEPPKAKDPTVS
# SPIB, sequence (Q01892 whole entry): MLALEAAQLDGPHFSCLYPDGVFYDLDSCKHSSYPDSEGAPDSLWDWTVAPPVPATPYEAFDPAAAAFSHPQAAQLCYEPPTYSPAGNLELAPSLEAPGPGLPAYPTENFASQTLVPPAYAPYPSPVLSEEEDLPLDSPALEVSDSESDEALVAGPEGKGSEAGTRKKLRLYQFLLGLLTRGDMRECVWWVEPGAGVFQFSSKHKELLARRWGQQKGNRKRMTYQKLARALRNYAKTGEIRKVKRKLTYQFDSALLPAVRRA
# ELF4, sequence (Q99607 whole entry): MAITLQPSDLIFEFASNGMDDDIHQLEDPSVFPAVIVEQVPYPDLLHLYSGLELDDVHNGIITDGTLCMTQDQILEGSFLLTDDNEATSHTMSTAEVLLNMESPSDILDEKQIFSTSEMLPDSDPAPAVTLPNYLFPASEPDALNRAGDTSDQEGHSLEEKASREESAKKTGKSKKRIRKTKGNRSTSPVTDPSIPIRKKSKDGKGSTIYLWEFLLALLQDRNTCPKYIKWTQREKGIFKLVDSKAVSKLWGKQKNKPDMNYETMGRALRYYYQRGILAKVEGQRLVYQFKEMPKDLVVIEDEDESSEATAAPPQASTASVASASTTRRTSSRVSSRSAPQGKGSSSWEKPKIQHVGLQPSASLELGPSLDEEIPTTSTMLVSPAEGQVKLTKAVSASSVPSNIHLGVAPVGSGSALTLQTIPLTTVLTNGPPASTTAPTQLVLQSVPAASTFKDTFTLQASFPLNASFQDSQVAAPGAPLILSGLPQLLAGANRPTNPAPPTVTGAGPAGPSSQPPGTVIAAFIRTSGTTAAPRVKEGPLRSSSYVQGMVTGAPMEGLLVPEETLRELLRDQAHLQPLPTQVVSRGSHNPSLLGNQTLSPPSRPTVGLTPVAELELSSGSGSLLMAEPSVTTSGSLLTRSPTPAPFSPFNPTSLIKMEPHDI
# ETV5, sequence (P41161 whole entry): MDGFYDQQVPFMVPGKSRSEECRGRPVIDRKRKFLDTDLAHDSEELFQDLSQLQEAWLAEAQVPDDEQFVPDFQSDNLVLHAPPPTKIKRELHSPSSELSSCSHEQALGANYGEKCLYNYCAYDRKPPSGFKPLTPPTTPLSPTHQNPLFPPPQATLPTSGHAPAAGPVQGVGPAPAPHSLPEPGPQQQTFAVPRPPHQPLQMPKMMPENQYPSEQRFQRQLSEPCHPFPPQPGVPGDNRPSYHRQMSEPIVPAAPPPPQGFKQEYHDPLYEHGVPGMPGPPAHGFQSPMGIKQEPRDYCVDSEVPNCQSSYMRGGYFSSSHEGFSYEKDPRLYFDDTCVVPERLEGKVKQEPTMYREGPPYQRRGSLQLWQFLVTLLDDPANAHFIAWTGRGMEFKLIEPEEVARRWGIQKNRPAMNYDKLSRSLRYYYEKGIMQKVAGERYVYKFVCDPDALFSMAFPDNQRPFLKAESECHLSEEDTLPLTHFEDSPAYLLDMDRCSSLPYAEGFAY
sequence,measurement,setting,value
ACTTCT,binding signal,[1],"1.49 fold enrichment (6-mer frequency, TF over GST control)"
same,binding signal,[2],"1.53 fold enrichment (6-mer frequency, TF over GST control)"
same,binding signal,[3],"1.5 fold enrichment (6-mer frequency, TF over GST control)"
same,binding signal,[4],"1.43 fold enrichment (6-mer frequency, TF over GST control)"
same,binding signal,[5],"1.52 fold enrichment (6-mer frequency, TF over GST control)"
same,binding signal,[6],"1.56 fold enrichment (6-mer frequency, TF over GST control)"
same,binding signal,[7],"1.62 fold enrichment (6-mer frequency, TF over GST control)"
same,binding signal,[8],"1.45 fold enrichment (6-mer frequency, TF over GST control)"
same,binding signal,[9],"1.48 fold enrichment (6-mer frequency, TF over GST control)"
same,binding signal,[10],"1.4 fold enrichment (6-mer frequency, TF over GST control)"
same,binding signal,[11],"1.45 fold enrichment (6-mer frequency, TF over GST control)"
same,binding signal,[12],"2.1 fold enrichment (6-mer frequency, TF over GST control)"
same,binding signal,[13],"1.47 fold enrichment (6-mer frequency, TF over GST control)"
same,binding signal,[14],"1.49 fold enrichment (6-mer frequency, TF over GST control)"
same,binding signal,[15],"1.83 fold enrichment (6-mer frequency, TF over GST control)"
same,binding signal,[16],"1.37 fold enrichment (6-mer frequency, TF over GST control)"
same,binding signal,[17],"1.45 fold enrichment (6-mer frequency, TF over GST control)"
same,binding signal,[18],"1.55 fold enrichment (6-mer frequency, TF over GST control)"
same,binding signal,[19],"1.47 fold enrichment (6-mer frequency, TF over GST control)"
